According to the supplement of paper PMC9135407:
Counter-ions that a name gives are not always drawn.

tested on: primary human hepatic stellate cells (donor 1); test: ACTA2 mRNA fold change vs DMSO (normalised to PSMB2); higher = more ACTA2 expression; settings: 48 h
Description: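 Secondary qRT-PCR screen in primary human HSCs (donor 1), 384-well plates, with compounds dispensed in quadruplicate and incubated for 48 h. Cells-to-CT lysates were used for multiplexed TaqMan qPCR of ACTA2 or COL1A1 with PSMB2 as reference. Fold changes versus DMSO come from a linear model (Ct_gene ~ Ct_PSMB2 + plate + chemical). A hit is defined as COL1A1 and ACTA2 FC <0.5 (FDR <0.05) with PSMB2 between 0.2 and 2.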

| SMILES | ACTA2 mRNA fold change |
| --- | --- |
| CC1=NCCc2c1[nH]c1cc(O)ccc21 [Harmalol hydrochloride dihydrate] (24.4333 µM) | 0.546 |
| O=c1[nH]c2ccccc2n1C1CCN(CCCC(c2ccc(F)cc2)c2ccc(F)cc2)CC1 [Pimozide] (33.3333 µM) | 0.0136 |
| CN1[C@@H]2CC[C@H]1C[C@@H](OC(c1ccc(F)cc1)c1ccc(F)cc1)C2 [3 α-Bis-(4-fluorophenyl) methoxytropane hydrochloride] (33.3333 µM) | 0.094 |
| CC(C(=O)OC1CC2CCC(C1)N2C)c1ccc(Br)cc1 (configuration not stated) [PG-9 maleate] (33.3333 µM) | 0.404 |
| CC1=C(O)C(=O)C=C2C1=CC=C1[C@@]2(C)CC[C@@]2(C)[C@@H]3C[C@](C)(C(=O)O)CC[C@]3(C)CC[C@]12C [Celastrol] (3.33333 µM) | 0.524 |
| O=[N+]([O-])/C=C/c1ccc2c(c1)OCO2 (3.7 µM) | 0.905 |
| CCCCCCCCCCCCCC(=O)O[C@@H]1[C@@H](C)[C@@]2(O)[C@@H](C=C(CO)C[C@]3(O)C(=O)C(C)=C[C@@H]23)[C@@H]2C(C)(C)[C@]12OC(C)=O [Phorbol 12-myristate 13-acetate] (27.0333 µM) | 0.624 |
| CCN(CC)CCO[C@H]1CC[C@@]2(C)C(=CC[C@@H]3[C@@H]2CC[C@]2(C)C(=O)CC[C@@H]32)C1 (33.3333 µM) | 0.123 |
| C[C@@H]1O[C@@H](O[C@H]2C[C@@H](O)[C@]3(CO)[C@H]4[C@H](O)C[C@]5(C)[C@@H](C6=CC(=O)OC6)CC[C@]5(O)[C@@H]4CC[C@]3(O)C2)[C@H](O)[C@H](O)[C@H]1O [Ouabain] (33.3333 µM) | 0.0189 |
| COc1ccc2c(c[n+](C)c3c4cc5c(cc4ccc23)OCO5)c1OC (6.66667 µM) | 0.0494 |
| CO[C@H]1CC[C@@H](O[C@H]2C[C@H]([C@]3(C)CC[C@]4(C[C@H](O)[C@@H](C)[C@@H]([C@@H](C)/C=C(\C)C(=O)[C@H](C)C[C@H](C)C(=O)O)O4)O3)O[C@]3(O[C@@H]([C@H]4O[C@@](O)(CO)[C@H](C)C[C@@H]4C)C[C@@H]3C)[C@@H]2C)O[C@@H]1C [Nanchangmycin] (11.1 µM) | 0.0291 |
| COc1ccc2[nH]cc(C3=CCNCC3)c2c1 (33.3333 µM) | 3.02 |
| CC[C@H]1CN2CCc3cc(OC)c(OC)cc3[C@@H]2C[C@@H]1C[C@H]1NCCc2cc(OC)c(OC)cc21 [Emetine] (12.0333 µM) | 0.0996 |
| Fc1cc(F)c2c(c1)[C@H]1C=CC[C@H]1C(c1cccnc1)N2 (some centres not stated) [Golgicide A] (33.3333 µM) | 0.00835 |
| O=C1C2CCN(CC2)C1(CO)CO (90 µM) | 0.152 |
| CN(C(=O)Cc1ccc(Cl)c(Cl)c1)[C@H](CN1CCCC1)c1ccccc1 [ICI-199,441 hydrochloride] (33.3333 µM) | 0.0655 |
| CCN1CCN(C(=O)Cc2ccc(Nc3ncc(F)c(Nc4ccc(C(=O)Nc5ccccc5Cl)cc4)n3)cc2)CC1 [Aurora A Inhibitor I] (33.3333 µM) | 0.131 |
| O=C1/C(=C/c2ccccc2)C[C@@]2(O)[C@H]3Cc4ccc(O)c5c4[C@@]2(CCN3CC2CC2)[C@H]1O5 [BNTX maleate] (33.3333 µM) | 0.275 |
| CC1=C(CC/C(C)=C/CCC2=CC[C@H](C3=CC(=O)O[C@H]3O)O[C@H]2O)C(C)(C)CCC1 [Manoalide] (40 µM) | 0.0669 |
| CN[C@@H]1C[C@H]2O[C@@](C)([C@@H]1OC)n1c3ccccc3c3c4c(c5c6ccccc6n2c5c31)C(=O)NC4 [staurosporine] (35.6667 µM) | 0.667 |
| C[C@]12CC[C@H](O)C[C@H]1CC[C@@H]1[C@@H]2CC[C@]2(C)[C@@H](C3=CC(=O)OC3)CC[C@]12O [Digitoxigenin] (33.3333 µM) | 0.0171 |
| C[C@H](N)Cn1ccc2cc(F)c(Cl)cc21 [Ro 60-0175 fumarate] (33.3333 µM) | 0.532 |
